Sfp inh: blocks B. subtilis Sfp PPTase activity. AID 1490. Biochemical Sfp PPTase activity, qHTS. Potency, µM, for the others: largest response in the series, negative = inhibition, actives largely listed as inhibitors. Q9F4F7. hit rate 3.5% among 310,000;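 note: the enzyme is Sfp with the accession as filed and its product quenches rhodamine fluorescence; 0% = enzyme reaction without inhibitor and -100% = no enzyme wells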
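Reaction rates are the 30-min fluorescence difference (ex 525, em 598 nm) in wells containing 15 nM Sfp, 5 uM rhodamine-CoA and 12.5 uM BHQ-2-YbbR at pH 7.6 with 10 mM MgCl2.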
HP1b binding inh: blocks HP1-beta chromodomain binding to methylated histone tails; AID 540317; hit rate 0.56% among 390,000; AlphaScreen HP1-beta / biotin-H3K9me3 peptide binding; Potency, µM (series often up to 114 µM), for inactives: top-dose activity change, negative = inhibition, usual class: inhibitors; note: nearly all actives have a fitted effect of over 70% in size
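AlphaScreen: HP1-beta (50 nM) preformed 30 min with biotin-H3(1-18)K9me3 peptide (50 nM) in PBS pH 7.4, 0.01% Tween-20. Compound added for 30 min at RT, then streptavidin donor/nickel chelate acceptor beads (10 ug/mL) for 30 min.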
BAZ2B block: BAZ2B (human) inhibition; Q9UIF8; AlphaScreen BAZ2B-H3K14Ac peptide displacement; Potency, µM (doses to about 114 µM), without a hit: at the top dose activity change, negative = inhibition, hits mostly inhibitors; hit rate 4.4% among 360,000; note: % is set by controls: 0 for no effect and ±100 for the full control effect; nearly all actives have a fitted effect of over 60% in size
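BAZ2B 50 nM plus b-H3(5-23)K14Ac 50 nM, PBS pH 7.4/0.01% Tween-20, 30 min RT; compound added (max 110 uM), 30 min RT; streptavidin donor/Ni-chelate acceptor beads 10 ug/mL final, 20 min dark; AlphaScreen read.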
G9a block: blocks human histone lysine methyltransferase G9a | G9a H3K9 monomethylation, AlphaScreen, 2 h | Potency, µM (top dose mostly 102 µM), without a hit: at the highest dose activity, negative = inhibition, usual class: inhibitors | hit rate 8.8% among 350,000; note: % is set by controls: 0 for no effect and ±100 for the full control effect; nearly all actives have a fitted effect of over 75% in size
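Readings reflect AlphaScreen signal from monomethyl-H3K9 antibody detection. HMT at 20 nM; substrate b-H3K9 500 nM; cofactor SAM 20 uM; 2 h RT reaction; compounds tested as titrations in qHTS with 15 min preincubation.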
JMJD2A Tudor inh: JMJD2A Tudor domain (human) inhibition. Potency, µM (series often up to 114 µM), inactives show at the highest dose activity change, negative = inhibition, most hits filed as inhibitors. AlphaScreen JMJD2A-Tudor / H3K4me3 peptide binding. O75164. hit rate 4.4% among 390,000; note: % is set by controls: 0 for no effect and ±100 for the full control effect; nearly all actives have a fitted effect of over 50% in size
Target sequence (O75164 whole entry, looked up, the tested form may be a part): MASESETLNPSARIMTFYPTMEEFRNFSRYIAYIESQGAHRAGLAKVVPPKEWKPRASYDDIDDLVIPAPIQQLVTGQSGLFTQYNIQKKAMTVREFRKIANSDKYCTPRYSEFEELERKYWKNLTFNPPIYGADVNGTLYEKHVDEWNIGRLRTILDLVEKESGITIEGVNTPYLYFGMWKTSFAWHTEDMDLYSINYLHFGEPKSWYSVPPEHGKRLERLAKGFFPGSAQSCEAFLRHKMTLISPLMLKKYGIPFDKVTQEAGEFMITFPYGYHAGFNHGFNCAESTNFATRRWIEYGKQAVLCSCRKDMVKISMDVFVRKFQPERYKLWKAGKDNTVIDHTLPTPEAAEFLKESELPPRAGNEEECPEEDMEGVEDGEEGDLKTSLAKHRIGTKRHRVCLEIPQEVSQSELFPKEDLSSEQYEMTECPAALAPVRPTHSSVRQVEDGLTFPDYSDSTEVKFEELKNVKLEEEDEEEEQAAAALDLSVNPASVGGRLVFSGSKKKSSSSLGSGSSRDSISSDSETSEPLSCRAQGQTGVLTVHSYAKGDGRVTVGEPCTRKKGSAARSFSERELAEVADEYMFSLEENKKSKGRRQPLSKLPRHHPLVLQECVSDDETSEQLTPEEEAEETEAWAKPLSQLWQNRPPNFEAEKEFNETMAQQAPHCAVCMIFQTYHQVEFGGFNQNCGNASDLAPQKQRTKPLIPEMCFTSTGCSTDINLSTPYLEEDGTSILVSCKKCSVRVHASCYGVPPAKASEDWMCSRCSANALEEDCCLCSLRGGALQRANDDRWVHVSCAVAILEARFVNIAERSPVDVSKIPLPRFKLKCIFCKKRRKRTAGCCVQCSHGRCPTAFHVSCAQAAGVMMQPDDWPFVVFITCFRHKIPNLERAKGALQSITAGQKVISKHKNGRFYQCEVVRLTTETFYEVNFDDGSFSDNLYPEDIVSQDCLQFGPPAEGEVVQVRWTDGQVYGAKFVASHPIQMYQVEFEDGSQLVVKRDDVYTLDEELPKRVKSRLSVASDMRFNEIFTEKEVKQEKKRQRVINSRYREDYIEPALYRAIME
Active calls of the source: *; ? = inconclusive; . = no result given; ! = repeats disagree; [ ] = dose if it differs, or a comment. Shown are actives, neighbours in structure and some others; about 12% of the full set was active somewhere. Calls come from the whole dose curve; as a rule, active = well fitted curve in the direction sought with a large enough effect; inconclusive = small, poorly fitted or top-dose-only effect, or another doubt; inactive = no such curve, though single readings can be large; an effect the other way counts as inactive or inconclusive. Potency is the fitted concentration of half-maximal effect.

SMILES | Sfp inh | HP1b binding inh | BAZ2B block | G9a block | JMJD2A Tudor inh
CCCN(CCC)c1c([N+](=O)[O-])cc(C(F)(F)F)cc1[N+](=O)[O-] | 4.5% | . | . | . | .
CCN1CCN(C(=O)Cc2ccccc2OC)CC1 | 16.0% | 33.6% | -24.9% | -3.8% | -7.7%
CCOC(=O)c1c(-n2c(C)cc(/C=C3/C(=O)NC(=O)N(CC)C3=O)c2C)sc2c1CCCC2 | . | 25.8% | . | . | -18.9%
CC(C)COc1ccc(Cc2c(O)[nH]c(=S)[nH]c2=O)cc1 | ? | ? | 3.0% | 21.9%[0.501 µM] | -17.7%
CN(CCc1ccccc1)Cc1c[nH]c2ccccc12 | 6.0% | -9.2% | ? | 3.16µM* | ?
CCN(CC)c1ccc(/C=C/[N+](=O)[O-])cc1 | ? | -27.3% | . | 44.7µM* | ?
Cc1[nH]c(=S)c(C#N)c2c1CCCC2 | 1.0% | 39.3% | ? | 1.78µM* | 20µM*
C[N+]12CCC(CC1)C(C#N)(N1CCOCC1)C2 (stereo not drawn) | 9.2% | 21.4% | 0.8% | 50.1µM* | ?
CNCC/C=C\c1cccnc1 | 9.2% | . | . | . | .
O=C(CC[N+](=O)[O-])OCC1OC(O)C(OC(=O)CC[N+](=O)[O-])[C@@H](OC(=O)CC[N+](=O)[O-])C1OC(=O)CC[N+](=O)[O-] (stereo partly drawn) | -5.7% | . | . | . | .
Cc1nn2c(=O)cc(N3CCNCC3)nc2s1 | . | . | . | . | -2.0%
COc1ccc(CC2NCCc3cc(OC)c(OC)cc32)cc1OC (stereo not drawn) | 8.9% | . | . | . | .
COc1cc(CNC(=O)CCCC/C=C/C(C)C)ccc1O | -4.5% | 51.1% | 9.2% | 3.5%[59 µM] | -5.8%
COc1ccccc1CNCC(=O)Nc1cc(S(=O)(=O)N2CCCCC2)ccc1C | . | ? | . | . | 1.78µM*
CCOP(=O)(Cc1ccc(C(=O)CC)o1)OCC | 16.1% | 1.5% | -13.3% | -1.6% | -7.9%
Cc1ccc(N2C(=O)/C(=C/N3CCN(C(=O)c4ccco4)CC3)C(=O)NC2=S)cc1C | 44.7µM* | 4.6% | -31.2% | 54.4%[12.7 µM] | -13.5%
CN(C)c1ccc(NC(=O)CN2C(=O)CN=C(c3ccccc3)c3ccccc32)cc1 | -1.3% | ? | 39.8µM* | . | 56.2µM*
CN1C(=O)C(=Cc2ccc(N3CCCCC3)o2)C(=O)N(C)C1=S | 56.2µM* | -13.2% | -28.8% | . | -33.2%
CCOC(=O)c1c(-n2c(C)cc(C=C3C(=O)NC(=S)NC3=O)c2C)sc2c1CCCC2 | 17.8µM* | -7.2% | ? | ? | ?
C[Se]C[C@H](N)C(=O)O | . | . | . | 0.631µM* | .
NC(Cc1ccc(Oc2cc(I)c(O)c(I)c2)c(I)c1)C(=O)O (stereo not drawn) | -12.7% | . | . | ? | .
N[C@@H](CCl)C(=O)O | . | 9.6% | . | 21.2µM* | ?
O=C1NCCOC(=O)[C@H](Cc2ccc(F)cc2)CC/C=C/C[C@@H]1CC(=O)N(CCO)Cc1ccccc1 | . | 43.6% | . | . | -10.7%
Cc1cc(Cc2c(O)[nH]c(=S)[nH]c2=O)ccc1OC(C)C | 56.2µM* | ? | -20.7% | 8.91µM* | 89.1µM*
CN1C(=O)/C(=C\N2CCc3ccccc32)C(=O)NC1=S | 35.5µM* | -2.2% | -8.4% | ? | ?
SMILES | Sfp inh | HP1b binding inh | BAZ2B block | G9a block | JMJD2A Tudor inh
COc1ccc2c(c1)[nH]c1c(C)nccc12 | 16.4% | 59.8% | ? | 12.6µM*! | -20.6%
CC/C=C\C/C=C\C/C=C\C/C=C\C/C=C\CCCC(N)=O | -10.3% | . | . | . | .
Cc1nc2cc(F)ccc2n1C1CCN(Cc2nnnn2CCc2ccccc2)CC1 | -0.3% | -5.6% | 56.2µM* | -15.6%[59 µM] | -35.4%[57.1 µM]
CO[C@H]1C=C2CCN(C)[C@@H]2[C@@H]2c3cc4c(cc3C(=O)O[C@H]21)OCO4 | 9.4% | . | . | 1.9%[21.5 µM] | .
NC(=S)c1cn(C2OC(CO)C(O)C2O)c2ncnc(N)c12 (stereo not drawn) | 7.94µM* | -9.3% | -19.0% | 10µM* | -12.1%
CCOc1cc2[nH]c(=O)n(CCCC(=O)N3CCN(c4cccc(Cl)c4)CC3)c(=O)c2cc1OCC | . | -8.0% | -21.7% | -3.6%[59 µM] | ?
CCN(CC)Cc1c[nH]c2ccccc12 | -9.5% | 1.0% | ? | ? | -29.6%
c1cnc(N2CCC3(CCNCC3)CC2)nc1 | ? | . | . | -3.6%[12.7 µM] | .
COc1ccccc1N1CCN(C(=O)c2cc3c(-c4ccccc4F)nn(C)c3s2)CC1 | . | 14.4% | . | ? | -33.7%
CCN1CCN(C(=O)Cc2coc3ccc4ccccc4c23)CC1 | 6.1% | -0.9% | -26.1% | 50.1µM* | -21.7%
CN1C(=O)/C(=C/c2cccn2-c2ccc3ccccc3c2)C(=O)NC1=S | 56.2µM* | -27.5% | 44.7µM* | ? | ?
CN1C(=O)C(=Cc2ccc(N3CCCCCC3)cc2)C(=O)N(C)C1=O | ? | 18.8% | -14.8% | . | -16.9%
Cc1cc(C)cc(N2C(=O)/C(=C\c3ccc(N4CCN(C)CC4)o3)C(=O)NC2=S)c1 | -0.8% | ? | 35.5µM* | ? | -32.4%
C=C1C(=O)O[C@@H]2C[C@@H](C)[C@@H]3C=CC(=O)[C@@]3(C)[C@@H](O)[C@H]12 | 79.4µM* | 39.6% | 1.2% | 11.2µM*! | -13.7%
OC[C@@H]1CCCN2CCCC[C@@H]12 | 2.3% | . | . | . | .
CC(C)[C@]1(O)[C@@H](OC(=O)c2ccc[nH]2)[C@@]2(O)[C@@]3(C)C[C@]4(O)O[C@@]5([C@H](O)[C@@H](C)CC[C@]35O)[C@@]2(O)C41C | 16.9% | 28.8% | . | 38.7%[59 µM] | -12.4%
O=c1[nH]c(SCc2n[nH]c(=S)n2-c2ccccc2)nc2ccccc12 | 8.4% | 23.9% | -10.3% | ? | 7.94µM*
CC(C)Cc1[nH]c(=O)c(C#N)c2c1CCC2 | -0.3% | 25.9% | -1.2% | 4.3% | -19.2%
CCOC(=O)N1CCN(/[N+]([O-])=N/Oc2ccc([N+](=O)[O-])cc2[N+](=O)[O-])C(C)C1 (stereo not drawn) | ? | 25.0% | . | . | -9.0%
